Hits are enriched below; roughly 4% of the tested compounds scored in any of these assays.
tim23-1 inh = inhibits growth of tim23-1 mutant yeast; inhibition, % at 20 µM; 1.3% of 330,000 active; S. cerevisiae tim23-1 growth, BacTiter-Glo luminescence, 24 h;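 active = growth inhibition of the mutant yeast at or above 50%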;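 note: temperature-sensitive mutant grown at 25 °C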
TIM10 inh = TIM10 yeast growth inhibition; S. cerevisiae TIM10 strain growth, BacTiter-Glo luminescence, 24 h; 1.4% of 330,000 active; inhibition, % at 10 µM; AID 463195;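 active = inhibition of 40% or more at the single tested concentration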;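 note: wild-type TIM10 isogenic control strain grown at permissive 25 °C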
NLRP3 yeast inh = inhibitors of NALP3 inflammasome in yeast; AID 2825; 0.39% of 330,000 active; Yeast reconstituted NLRP3/ASC/caspase-1, beta-gal luminescence, 24 h; inhibition, % at 10 µM;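 active = inhibition of 50% or more; inactive = inhibition below 50%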
tim10-1 inh = growth inhibitors of tim10-1 mutant yeast | S. cerevisiae tim10-1 ts strain growth, BacTiter-Glo, 24 h | inhibition, % at 20 µM | 2.2% of 330,000 active;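 active = inhibition of at least 40%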;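 note: mutant grown at 25 °C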
NALP1 yeast inh = NALP1 inhibition; S. cerevisiae NALP1/ASC/caspase-1 growth, X-gal OD620, 72 h; inhibition, % at 10 µM; 0.61% of 280,000 active; AID 2071; in the data active = inhibition mostly above about 24%, no sharp cut-off; inactive = mostly below about 32%
tim10-1 conf = confirmation of tim10-1 mutant yeast growth inhibitors; shares compounds with tim10-1 inh; S. cerevisiae tim10-1 ts strain growth, BacTiter-Glo, 24 h; inhibition, % at 20 µM; 56% of 7,400 active; AID 463213;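 active = inhibition of yeast growth at or above a set limit in either of two repeat tests at 20 µM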;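 note: tim10-1 mutant grown at permissive 25 °C to find synthetic lethal compounds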
tim10 confirm = TIM10 yeast growth inhibition, confirmed; shares compounds with TIM10 inh; S. cerevisiae tim10 strain growth, BacTiter-Glo luminescence, 24 h; inhibition, % at 10 µM; 63% of 4,600 active;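 active = inhibition of yeast growth at or above a set limit in either of two replicates at 10 µM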; note: this counterscreen used the strain with wild-type TIM10
tim23-1 confirm = tim23-1 yeast growth inhibition, confirmed | shares compounds with tim23-1 inh | S. cerevisiae tim23-1 growth, BacTiter-Glo luminescence, 24 h | AID 463218 | 83% of 4,400 active | inhibition, % at 20 µM;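 active = inhibition above about 39% in either of two replicate wells at 20 µM, limit read from the data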;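 note: temperature-sensitive tim23-1 mutant grown at 25 °C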
Numbers stand for hits.

Cn1c(NCCO)nc2c(c1=O)C1(CCCCC1)Cc1ccccc1-2 was read as tim23-1 inh 59, TIM10 inh inactive, NLRP3 yeast inh inactive, tim10-1 inh 59, NALP1 yeast inh inactive, tim10-1 conf 37 and tim23-1 confirm 63.
Screening Cn1cc(C(=O)N/N=C/C2=C(N3CCOCC3)C(=C\c3ccccc3)/CC2)ccc1=O returned tim23-1 inh inactive, TIM10 inh inactive, NLRP3 yeast inh inactive, tim10-1 inh inactive and NALP1 yeast inh inactive.
O=C(Oc1c(Cl)cc(Cl)c2cccnc12)c1cccc([N+](=O)[O-])c1 was read as tim23-1 inh 63, TIM10 inh 50, NLRP3 yeast inh inactive, tim10-1 inh 51, NALP1 yeast inh inactive, tim10-1 conf inactive, tim10 confirm inactive and tim23-1 confirm 73.
For S=C(Nc1ccccc1)N1CCn2c1nc1ccccc12 the results were tim23-1 inh 66, TIM10 inh 42, NLRP3 yeast inh inactive, tim10-1 inh 56, NALP1 yeast inh inactive, tim10-1 conf 33, tim10 confirm 44 and tim23-1 confirm 55.
`CCCn1nc(NC(=O)c2cccs2)c2cc3ccccc3nc21` gave tim23-1 inh 52, TIM10 inh inactive, NLRP3 yeast inh inactive, tim10-1 inh 49, NALP1 yeast inh inactive, tim10-1 conf 37 and tim23-1 confirm 51.
COc1cccc(C(=O)Nc2c3c(nn2-c2ccc(Cl)cc2)CS(=O)(=O)C3)c1OC was read as tim23-1 inh inactive, TIM10 inh inactive, NLRP3 yeast inh inactive, tim10-1 inh inactive and NALP1 yeast inh inactive.
CCCCC1CCC(C(=O)N(CCOC)c2c(N)n(CCCC)c(=O)[nH]c2=O)CC1 (stereo not given) was read as tim23-1 inh inactive, TIM10 inh inactive, NLRP3 yeast inh inactive and tim10-1 inh inactive.
For O=C(/C(=C/c1ccccc1)n1cncn1)c1ccc(Cl)cc1Cl the results were tim23-1 inh 92, TIM10 inh 82, NLRP3 yeast inh inactive, tim10-1 inh 80, NALP1 yeast inh 43, tim10-1 conf 82, tim10 confirm inactive and tim23-1 confirm 91.
Screening CCOC(=O)N1CCc2c(sc(NC(=O)c3ccc(Cl)s3)c2C(N)=O)C1 returned tim23-1 inh 66, TIM10 inh inactive, NLRP3 yeast inh inactive, tim10-1 inh 43, NALP1 yeast inh inactive, tim10-1 conf 46 and tim23-1 confirm 68.
For O=C(CNc1cccc(C(F)(F)F)c1)Nc1cccc(S(=O)(=O)N2CCCC2)c1 the results were tim23-1 inh inactive, TIM10 inh inactive, NLRP3 yeast inh inactive and tim10-1 inh inactive.
For Cc1ccc(-c2nc3ccccc3c(=O)o2)cc1 the results were tim23-1 inh inactive, TIM10 inh inactive, NLRP3 yeast inh inactive, tim10-1 inh inactive and NALP1 yeast inh inactive.
For O=C(NCCc1ccccc1)c1nc(-c2cccs2)no1 the results were tim23-1 inh inactive, TIM10 inh inactive, NLRP3 yeast inh inactive, tim10-1 inh inactive and NALP1 yeast inh inactive.
For CC(C)(C)c1ccc(C(=O)CC(=O)c2cc(Cl)ccc2O)cc1 the results were tim23-1 inh inactive, TIM10 inh inactive, NLRP3 yeast inh inactive, tim10-1 inh inactive and NALP1 yeast inh inactive.
Screening CCNC(=S)NNC(=O)c1cc(-c2cccc(OCC)c2)nc2ccccc12 returned tim23-1 inh inactive, TIM10 inh inactive, NLRP3 yeast inh inactive, tim10-1 inh inactive and NALP1 yeast inh inactive.
`COc1cccc2cc(C(=O)CS(=O)(=O)c3ccc(Cl)cc3)c(=O)oc12` gave tim23-1 inh inactive, TIM10 inh inactive, NLRP3 yeast inh inactive, tim10-1 inh inactive and NALP1 yeast inh inactive.
`COc1cc(C(C[N+](=O)[O-])c2c(-c3ccccc3)cc3ccccn23)cc(OC)c1OC` (stereo not given) gave tim23-1 inh 54, TIM10 inh inactive, NLRP3 yeast inh inactive, tim10-1 inh 41, NALP1 yeast inh inactive, tim10-1 conf 33 and tim23-1 confirm 69.
Cc1cccc(NC(=O)NCCN2CCN(c3ccccc3)CC2)c1C was read as tim23-1 inh inactive, TIM10 inh inactive, NLRP3 yeast inh inactive, tim10-1 inh inactive and NALP1 yeast inh inactive.
COc1ccc(-c2n[nH]c(C)c2-c2cc(OC)ccc2O)cc1 was read as tim23-1 inh inactive, TIM10 inh inactive, NLRP3 yeast inh inactive, tim10-1 inh inactive and NALP1 yeast inh inactive.
Screening CC(=O)Nc1ccc(NC(=O)CSc2nccn2Cc2ccccc2)cc1 returned tim23-1 inh inactive, TIM10 inh inactive, NLRP3 yeast inh inactive, tim10-1 inh inactive and NALP1 yeast inh inactive.
`Nc1ncnc2c1ncn2[C@@H]1O[C@H](COP(=O)(O)OP(=O)(O)OP(=O)(O)O)[C@@H](O)[C@H]1O` gave tim23-1 inh 84, TIM10 inh 70, NLRP3 yeast inh inactive, tim10-1 inh 84, tim10-1 conf 80, tim10 confirm 68 and tim23-1 confirm 87.
COC(=O)C1=C(C)N(c2cc(Cl)cc(Cl)c2)C(=O)C1 was read as tim23-1 inh 53, TIM10 inh inactive, NLRP3 yeast inh inactive, tim10-1 inh 56, NALP1 yeast inh inactive, tim10-1 conf 54 and tim23-1 confirm 46.
NS(=O)(=O)c1ccc(CCNC(=O)c2ccc3c(c2)OCCO3)cc1 was read as tim23-1 inh inactive, TIM10 inh inactive, NLRP3 yeast inh inactive, tim10-1 inh inactive and NALP1 yeast inh inactive.
CC(c1ccon1)N(C)C(=O)c1ccc2nc(Cc3cccc(Cl)c3)oc2c1 (stereo not given) was read as tim23-1 inh inactive, TIM10 inh inactive, NLRP3 yeast inh inactive, tim10-1 inh inactive and NALP1 yeast inh inactive.
For Cc1ccc(N2C(=O)c3ccc(N)cc3C2=O)cc1C the results were tim23-1 inh 52, TIM10 inh inactive, NLRP3 yeast inh inactive, tim10-1 inh 42, NALP1 yeast inh inactive, tim10-1 conf 36 and tim23-1 confirm 43.
CC(CC(=O)NCc1ccco1)S(=O)(=O)c1ccc2c(c1)CCN2C(=O)C1CC1 (stereo not given) was read as tim23-1 inh inactive, TIM10 inh inactive, NLRP3 yeast inh inactive, tim10-1 inh inactive and NALP1 yeast inh inactive.
Screening COc1ccc2c(c1)-c1nc(NC(=O)c3ccco3)sc1CC2 returned tim23-1 inh 57, TIM10 inh inactive, NLRP3 yeast inh inactive, tim10-1 inh 58, NALP1 yeast inh inactive, tim10-1 conf 53 and tim23-1 confirm 61.
`Cc1ccc(C(c2cc(Cl)c3cccnc3c2O)N2CCN(C)CC2)cc1` (stereo not given) gave tim23-1 inh 55.1, TIM10 inh inactive, NLRP3 yeast inh inactive, tim10-1 inh 41.0, NALP1 yeast inh inactive, tim10-1 conf inactive and tim23-1 confirm 79.7.
Screening COc1ccc(C(=O)/C(=C/c2cccs2)c2nc3ccccc3o2)cc1 returned tim23-1 inh 53, TIM10 inh 43, NLRP3 yeast inh inactive, tim10-1 inh 49, NALP1 yeast inh inactive, tim10-1 conf 42, tim10 confirm inactive and tim23-1 confirm 54.
